Assay results as given in PubChem BioAssay (NCI).
Compounds without any hit were thinned out: in the full panel of roughly 83,000, 20% have a hit.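 96-well plates, one dose, 48 hours. Percent growth reported; active if below 10.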 Unmarked numbers belong to inactive results. The source made the active and inactive calls.

Test system: HL-60(TB) leukemia
Test: NCI-60 one-dose screen, 48 h (100 = growth as untreated, 0 = no growth, -100 = all killed)
Conditions: 10 µM unless noted

## Cc1cc(C)c(NC(=O)c2sc3nc4c(cc3c2N)CCCC4)c(C)c1
  growth: -6.2% (active)

## CCN(CC)c1ccc2cc(C(Nc3ccc(C)cc3)c3nnnn3C(C)(C)C)c(=O)oc2c1 (centres undefined)
  growth: 89%

## N=C1C(c2nc3ccccc3s2)=C(O)CN1c1cc(Cl)cc(Cl)c1
  growth: 35.5%

## O=C(Nc1cccc(-n2cc(-c3ccncc3)c(-c3ccc(Cl)c(O)c3)n2)c1)Nc1ccc(Cl)c(C(F)(F)F)c1
  growth: -11.2% (active)

## COc1ccc(OC)c(-c2ccc(-c3ccccc3N)c3[nH]c4ccccc4c23)c1
  growth: 93.4%

## Cn1c(=O)c2nc3c(=O)n(C)c(=O)n(C)c3nc2n(C)c1=O
  growth: 85.1%

## Cn1cc(-c2csc(-c3cn(CCOC(N)=O)c4ccccc34)n2)c2cccnc21
  growth: 86.9%

## Nc1nsc(C(=O)c2ccc(O)cc2)n1
  growth: 92.4%

## O=CN1N=C(c2ccc3c(c2)OCO3)CC1c1cccc(Nc2ccnc3cc(C(F)(F)F)ccc23)c1 (centres undefined)
  growth: 72.8%
